42 compounds from PubChem BioAssay AID887 (National Center for Advancing Translational Sciences (NCATS), 2007) can be followed below.

Values joined by “and” are separate entries in the source; they are usually repeats but may differ in a detail not shown here. Identical values can stand only once. Hit rate of the full screen: of about 74,000 compounds, about 1,100 (1.5%) were called active. Roughly 5% stayed inconclusive and do not appear here. What follows is part of a selection rich in actives, with near analogues and random picks from the rest. Entries that show only a call come without a potency. Values without a mark were called inactive. Calls follow the shape of the dose curve; as a rule, active = well fitted inhibition curve with a large enough effect; inconclusive = small, poorly fitted or top-dose-only effect; inactive = no such curve, though single readings can be large or run the other way.
Potency is read from the fitted curve at half-maximal effect.

Sequence of Polyunsaturated fatty acid lipoxygenase ALOX15 (Homo sapiens) (P16050 whole entry, looked up): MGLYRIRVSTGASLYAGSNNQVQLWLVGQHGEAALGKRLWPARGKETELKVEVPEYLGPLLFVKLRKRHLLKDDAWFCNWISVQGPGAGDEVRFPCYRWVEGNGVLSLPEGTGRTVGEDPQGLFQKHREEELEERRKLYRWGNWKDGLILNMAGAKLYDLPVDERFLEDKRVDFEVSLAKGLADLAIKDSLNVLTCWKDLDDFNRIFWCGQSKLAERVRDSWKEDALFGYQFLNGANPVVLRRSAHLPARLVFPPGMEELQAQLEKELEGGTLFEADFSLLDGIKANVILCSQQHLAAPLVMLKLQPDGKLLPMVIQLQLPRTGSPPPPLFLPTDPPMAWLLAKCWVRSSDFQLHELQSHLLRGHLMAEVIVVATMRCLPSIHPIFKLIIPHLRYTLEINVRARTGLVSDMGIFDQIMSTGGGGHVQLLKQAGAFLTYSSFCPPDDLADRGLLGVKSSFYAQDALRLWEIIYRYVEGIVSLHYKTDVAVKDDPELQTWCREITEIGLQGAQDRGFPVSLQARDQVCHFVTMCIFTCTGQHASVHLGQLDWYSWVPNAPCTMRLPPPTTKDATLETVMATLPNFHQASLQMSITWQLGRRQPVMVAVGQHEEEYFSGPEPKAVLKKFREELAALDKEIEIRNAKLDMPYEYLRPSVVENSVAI

For this assay, the target named is Polyunsaturated fatty acid lipoxygenase ALOX15 (Homo sapiens) (UniProt P16050). The assay can be described thus: qHTS Assay for Inhibitors of 15-hLO (15-human lipoxygenase). Also: nearly all actives have a fitted effect of over 55% in size. The conditions noted are these: purified 15hLO-1, xylenol orange hydroperoxide absorbance; series mostly up to 57.1 µM. The text has this:
Assay Overview: NIH Molecular Libraries Screening Centers Network [MLSCN] NIH Chemical Genomics Center [NCGC] MLSCN Grant: MH081283-01A1 PI Name: Holman, T.R., University of California, Santa Cruz Human lipoxygenase 15hLO-1 is a member of the closely related lipoxygenase family of enzymes which catalyze the site-specific oxidation of arachidonic acid to various hormone precursor molecules and as such is a candidate for drug development in a variety of disease areas, such as cancer and inflammation. Inhibition of 15hLO-1 activity was screened by utilizing arachidonic acid as a substrate. The extent of hydroperoxide product formation was measured by a secondary chromogenic reaction in which xylenol orange (XO, Sigma-Aldrich, cat. number 39,818-7) reacts with the ferric ions produced from the reaction between the hydroperoxide and ferrous ions. The Fe(III)-XO complex is characterized with red-shifted absorbance at 560 nm. A purified preparation of human 15hLO-1 was supplied by Professor Ted Holman, University of California, Santa Cruz.
Assay Protocol: Buffer: 25 mM Hepes pH 7.5, 0.01% Triton X-100. Reagents/Controls: Buffer in columns 3 and 4 as negative control (no enzyme). Substrate solution: 50 uM arachidonic acid (Sigma-Aldrich, St. Louis, MO) final concentration dispensed throughout the plate. Enzyme: 40 nM 15hLO-1 final concentration in columns 1, 2, 5-48. Column 1 is neutral (100% activity). Column 2 contained pin-transferred titration of NDGA (nordihidroguaiaretic acid, Sigma-Aldrich, N 5023, top concentration 10 mM in DMSO, then 1:2 dilution in duplicate). (Dilution factor: 23 nL into 4 uL.) Chromogenic detection reagent (divalent iron/xylenol orange, Fe-XO): 200 uM xylenol orange plus 300 uM ferrous ammonium sulfate prepared freshly in 50 mM sulfuric acid. Assay Steps: Three uL of enzyme were dispensed to 1536-well Greiner black clear bottom plates. Compounds and controls (23 nL) were transferred via Kalypsys PinTool. The plates were incubated for 15 min at room temperature, and then 1 uL of substrate solution was added to start the reaction. After room temperature incubation for 6 minutes, 4 uL of Fe-XO solution was added to each well followed by a short spin (1000 rpm, 15 sec) and the plates were then incubated for 30 min. The absorbance at 405 and 573 nm were measured using ViewLux (Perkin-Elmer) High-throughput CCD imager and absorbance protocol settings. The 573-to-405 absorbance ratio was used to compute reaction progress.
(Quantitative high-throughput screening tests each substance at several concentrations.)
On to `O=c1cc(-c2ccc(O)c(O)c2)oc2cccc(O)c12`, for which the Potency is 0.398 µM (active). For the compound `CCc1ccc2oc(-c3ccc(N)cc3)nc2c1`, the activity change, negative = inhibition entry was “inactive”. Still for that read-out and setting: next, `COC(=O)Cc1csc(Nc2c(C)n(C)n(-c3ccccc3)c2=O)n1`: “inactive”. As to `Nc1ncnc2c1ncn2C1CC(O)C(CO)O1` (configuration not stated), the activity change, negative = inhibition result was “inactive”. On to `CO[C@H]1COC(=O)CCC[C@@H](C)[C@H](OC)COC(=O)[C@@H](C)NC(=O)C/C=C\[C@@H]1C`, for which the activity change, negative = inhibition is -1.39% [at 11.4 µM].

`C/C(CCN1CCc2nc(-c3ccccc3)c(-c3ccccc3)cc2C1)=N\O[C@@H](C)c1cn([C@@H]2COC[C@@H]2O)nn1`: the activity change, negative = inhibition was 0.588% [at 11.4 µM]. `Cc1ccc(C(C(=O)NC2CCCCC2)N(C(=O)c2csnn2)C2CC2)o1` (configuration not stated): the activity change, negative = inhibition entry is “inactive”. For the compound `COc1ccc(C2CC(=O)c3c(O)cc(OC4OC(COC5OC(C)C(O)C(O)C5O)C(O)C(O)C4O)cc3O2)cc1O` (configuration not stated), the activity change, negative = inhibition entry is “inactive”. Same read-out and setting: next, `Nc1nc2nc(Cl)[nH]c2c(=O)[nH]1`: “inactive”; `CN(C(=O)CN(CCO)CC(=O)N(C)C(C)(C)Cc1ccccc1)C(C)(C)Cc1ccccc1`: “inactive”.

As for `COc1ccc(CCC(=O)c2c(O)cc(OC3OC(CO)C(O)C(O)C3O[C@@H]3OC(C)C(O)C(O)C3O)cc2O)cc1O` (some centres not stated), the activity change, negative = inhibition result is “inactive”. On the same count and under the same terms, under `COC(=O)Nc1c(C)n(C)n(-c2ccccc2)c1=O` stands “inactive”. Consider `CC(CCC(=O)O)C1CCC2C3C(O)C[C@@H]4CC(O)CC[C@@]4(C)C3CC[C@@]12C` (some centres not stated), for which the activity change, negative = inhibition result was “inactive”.

As to `CCCS(=O)(=O)C(=C1Nc2ccccc2N1)S(=O)(=O)CCC`, the activity change, negative = inhibition entry was “inactive”.

With `COCCCn1c(CCC(=O)O)ccc1-c1ccc(F)cc1`, the Potency was 15.8 µM (active). In the case of `C=C1C([C@@]2(C)C(OC(C)=O)CC(=O)O[C@@](C)(COC(C)=O)C2CC(=O)OC)C(OC=O)C(OC(=O)C(O)C(C)CC)[C@]2(C)C(c3ccoc3)CC(=O)C12O` (some centres not stated), the activity change, negative = inhibition result is “inactive”. For the compound `COc1ccccc1OCCNCC(O)COc1cccc2[nH]c3ccccc3c12` (configuration not stated), the activity change, negative = inhibition result was “inactive”.

As to `CCCc1[nH]nc2c1C(c1ccc(OC(=O)c3ccco3)cc1)C(C#N)=C(N)O2` (configuration not stated), the activity change, negative = inhibition result was “inactive”. In the case of `CCOC(=O)NCc1ccc2c(c1)OCO2`, the activity change, negative = inhibition entry was “inactive”. On the same count and under the same terms, next, `COc1cc(OC)c2c(c1Cl)OC1(C2=O)C(O)=CC(=O)CC1C` (configuration not stated): “inactive”; `COCCCNC(=O)c1c(F)c(F)c(F)c(F)c1F`: “inactive”.

For `Oc1c(Br)cc(CN(Cc2cc(Br)c(O)c(Br)c2)C2CCCCC2)cc1Br`, the activity change, negative = inhibition was 11.3% [at 11.4 µM]. Regarding `CCC1=C/C(=C\c2ccc3c(c2)OCO3)C(=O)S1`, the Potency was 25.1 µM (active). Take `CCCCCCCCCc1ccc(OCCOCCOCCOCCOCCOCCOCCOCCOCCO)cc1`: the activity change, negative = inhibition entry was “inactive”. As to `C/C=C(/C)C(=O)OC1Cc2c(ccc3ccc(=O)oc23)OC1(C)C` (configuration not stated), the activity change, negative = inhibition result is “inactive”. Regarding `CC(C)[C@H]1CC[C@@H](C)C[C@H]1O`, the activity change, negative = inhibition is 14.8% [at 25.6 µM]. On to `CCOC(=O)N1CCN(CC(=O)Nc2cc(C)nn2-c2nc3ccccc3s2)CC1`, for which the activity change, negative = inhibition entry was “inactive”. On the same count and under the same terms, next, `Nc1nnc(SCCN2C(=O)c3ccccc3S2(=O)=O)s1`: “inactive”. Regarding `COc1ccc2[nH]cc(CCNc3ncnc4ccc(-c5ccc(C(=O)N(C)C)cc5)cc34)c2c1`, the activity change, negative = inhibition entry is “inactive”. Take `COc1ccc(-c2nnc(SC(=O)N3c4ccccc4Sc4ccccc43)o2)cc1`: the Potency is 3.16 µM (active). Turning to `CCCNC(=O)OC[C@@H]1O[C@H](c2ccccc2)C=C[C@@H]1Oc1ccc(OC)cc1`, the activity change, negative = inhibition is 6.55% [at 11.4 µM]. Take `Cc1ccnc(N2CCC(C(=O)NC3CCCCCC3)CC2)n1`: the activity change, negative = inhibition result is “inactive”.

`c1ccc(CSc2nnc(-c3ccco3)n2Cc2ccccc2)cc1`: the activity change, negative = inhibition entry was “inactive”. On to `CSc1sc(C)cc1C1C(C#N)=C(N)N(c2cccnc2)C2=C1C(=O)CCC2` (configuration not stated), for which the Potency was 15.8 µM (active). For `CO[C@@H]1COC(=O)C/C=C\[C@H](C)[C@@H](NS(=O)(=O)c2ccc(C)cc2)COC(=O)C/C=C\[C@@H]1C`, the activity change, negative = inhibition is 7.8% [at 11.4 µM] and 8.79% [at 11.4 µM].

As for `COc1ccc(/C=C/NC(=O)Cc2ccc(OC)c(OC)c2)cc1`, the activity change, negative = inhibition was 4.24% [at 11.4 µM] and -3.82% [at 11.4 µM].

In the case of `CS(=O)(=O)N1CCC2(CC1)CN(Cc1ccccc1)C2`, the activity change, negative = inhibition result was “inactive”. Same read-out and setting: next, `CCCc1[nH]nc2c1C(C1CC=CCC1)C(C#N)=C(N)O2` (configuration not stated): “inactive”.

Turning to `CCCCc1nc2ccccc2c(NC(=O)CN2CCN(C)CC2)c1CCC`, the Potency was 15.8 µM (active).

On to `C=CCOC(=O)C(C(C)=O)C(NC(=O)OC)c1ccccc1` (configuration not stated), for which the activity change, negative = inhibition was 13.9% [at 11.4 µM]. On to `Nc1ncn(C2OC(CO)C(O)C2O)c(=O)n1` (configuration not stated), for which the activity change, negative = inhibition entry is “inactive”.

In the case of `CC(C)N(CCNC(=O)c1ccc(-n2c(=O)c(=O)[nH]c3ccccc32)cc1)C(C)C`, the activity change, negative = inhibition result was “inactive”.
